About 3,400 (1%) of roughly 340,000 compounds were called active.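 The calls were made as follows: active = inhibition above the mean over all tested compounds plus 3 SD (cut at about 4.2% in these data); inactive = the rest.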 Shown is part of a subset that was picked to be rich in actives.
The molecules below were run against Nuclear receptor subfamily 0 group B member 1 (Homo sapiens) (UniProt P51843) (assay: relief of DAX1 transcriptional repression – cell-based, HEK293, Gal4-DAX1, luciferase luminescence, primary screen (AID 504766;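 also: 0% = DAX1-transfected cells with DMSO and 100% = empty-vector control cells with DMSO; inhibition shows as a rise in luminescence from relieved DAX1 repression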)). Conditions: HEK293 Gal4-DAX1 luciferase reporter, at 6.75 µM, hits give high values.
Chain of Nuclear receptor subfamily 0 group B member 1 (Homo sapiens) (P51843 207-470 limits assumed): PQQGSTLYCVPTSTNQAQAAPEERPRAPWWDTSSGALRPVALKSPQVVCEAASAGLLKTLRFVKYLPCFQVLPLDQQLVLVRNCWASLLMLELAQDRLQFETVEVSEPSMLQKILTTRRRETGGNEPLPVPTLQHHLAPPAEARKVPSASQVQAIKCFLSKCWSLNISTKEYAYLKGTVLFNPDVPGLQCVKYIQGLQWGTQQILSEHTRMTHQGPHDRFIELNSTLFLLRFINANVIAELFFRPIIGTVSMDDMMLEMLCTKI

Row | Compound | inhibition
1 | Cc1ccccc1Nc1nc(N)nc(CSc2ccccc2)n1 | 3.71% (inactive)
2 | CC(=O)N1C(=O)C2(Nc3ccccc3N2)c2ccccc21 | 0.59% (inactive)
3 | Cc1ccc([C@H]2N[C@]3(CCCN(Cc4ccccc4)C3=O)[C@H]3C(=O)N(Cc4ccccc4)C(=O)[C@@H]23)cc1 | 0.82% (inactive)
4 | COc1ccc(Cn2c(=S)[nH]c3cc(C(=O)N4CCCCC4)ccc3c2=O)cc1 | -0.61% (inactive)
5 | Cc1nn(C)c(C(=O)NNC(=S)NC2CCCCC2)c1Cl | -0.26% (inactive)
6 | Cc1cccc(OCC(=O)Nc2ccc(C(=O)O)cc2NC(=O)COc2cccc(C)c2)c1 | 0.91% (inactive)
7 | COC(=O)c1sc(SC)c(S(=O)(=O)C(C)C)c1N/N=C(\C#N)S(=O)(=O)c1ccccn1 | 4.53% (active)
8 | O=C1CC[C@@H](C(=O)N2CSC[C@@H]2C(=O)Nc2ccc(C(F)(F)F)cc2)N1 | 0.12% (inactive)
9 | Nc1ccc(-c2nnc(-c3ccccc3)o2)cc1 | 4.37% (active)
10 | CCn1c(SCC(=O)Nc2ccc3c(c2)OCCO3)nnc1C(C)C | 2.27% (inactive)
11 | CCOC(=O)C=Cc1ccc(C(=O)OCC)[nH]1 | -1.29% (inactive)
12 | C[C@H]1NS(=O)(=O)c2cc(Cl)ccc2O[C@@H]1c1ccccc1 | -0.34% (inactive)
13 | Cc1cc(C)c(C#N)c(SCc2ccc3c(c2)OCO3)n1 | -0.08% (inactive)
14 | C[C@@H]1CN([C@@H](C)CO)C(=O)c2cc(NS(C)(=O)=O)ccc2O[C@@H](C)CCCCO[C@H]1CN(C)C(=O)Nc1ccc2c(c1)OCO2 | 0.65% (inactive)
15 | Brc1ccccc1C1N=C(c2ccccc2)NO1 (configuration not stated) | 1.91% (inactive)
16 | COCOCCn1cc(CN2CCS(=O)(=O)N(Cc3ccc(-c4ccccc4)cc3)C(CC(C)C)C2=O)nn1 (configuration not stated) | -1.62% (inactive)
17 | O=C(CN1C(=O)NC2(CCc3ccccc32)C1=O)NC1CCCCC1 (configuration not stated) | -0.26% (inactive)
18 | COc1ccc(S(=O)(=O)N2CCC(C(=O)NCCC(=O)NCCc3cccc(F)c3)CC2)cc1 | 0.25% (inactive)
19 | COc1ccc(C2Nc3ccccc3C(=O)N2c2ccc(Cl)cc2)cc1Cn1cc([N+](=O)[O-])cn1 (configuration not stated) | 4.6% (active)
20 | Cc1ccccc1OS(=O)(=O)c1cccc([N+](=O)[O-])c1 | 1.42% (inactive)
21 | Cc1c(NC(=O)COC(=O)/C=C/c2cccc(F)c2)c(=O)n(-c2ccccc2)n1C | -0.66% (inactive)
22 | CC(C)CC(=O)N/C(N)=N/c1nc2ccccc2s1 | 0.77% (inactive)
23 | Cc1ccc2cccc([N+](=O)[O-])c2n1 | 0.58% (inactive)

Row | Compound | inhibition
24 | O=C(Nc1ccc(N2CCOCC2)cc1)c1ccc2c(c1)OCO2 | 1.98% (inactive)
25 | COc1cccc(OCC(=O)NCCS(=O)(=O)N2CCN(c3ccccc3)CC2)c1 | 0.69% (inactive)
26 | CCN(CC)N=Nc1cccc(NC(C)=O)c1 | 8.01% (active)
27 | CSC1=NN(c2ccccc2)CN(c2ccccc2)N1C | 0.33% (inactive)
28 | COc1cc(C)c(CN2CCN(C(=O)CCC(=O)c3ccc(C)s3)CC2)cc1OC | 0.95% (inactive)
29 | CNC(=O)C1CN(C(=O)c2cccc(S(=O)(=O)N3CCc4ccccc43)c2)c2ccccc2O1 (configuration not stated) | -2.16% (inactive)
30 | FC(F)(F)c1cccc(Cc2noc(CN3CCC(N4CCCCC4)CC3)n2)c1 | 0.44% (inactive)
31 | O=C(OCC(=O)N1CCCCCC1)c1cccc(Cl)c1Cl | 3.82% (inactive)
32 | Cc1cn([C@H]2C[C@H](O)[C@@H](CNC(=O)[C@H](N)Cc3cccnc3)O2)c(=O)[nH]c1=O | 0.07% (inactive)
33 | O=C(C[C@H]1C[C@@H]2c3cc(NC(=O)C4CCC4)ccc3O[C@@H]2[C@H](CO)O1)NC1CCCCC1 | 1.37% (inactive)
34 | CCn1c(SCC(=O)Nc2ccc3c(c2)OCCO3)nnc1-c1ccncc1 | 6.79% (active)
35 | N#Cc1ccc(C2N=C(c3ccccc3)NO2)cc1 (configuration not stated) | 4.58% (active)
36 | COc1ccc(NC(=O)NCc2ccc3c(c2)OCO3)c(OC)c1 | 0.03% (inactive)
37 | COc1cc(-c2nnc(NC(=O)CS(=O)(=O)c3ccc(Cl)cc3)o2)cc(OC)c1OC | 0.2% (inactive)
38 | N#CCCN(C(=S)Nc1ccc(Cl)c(Cl)c1)C1CCCCC1 | -0.53% (inactive)
39 | CC(=O)Nc1cccc(-c2csc(Nc3cccc(C)n3)n2)c1 | 4.29% (active)
40 | COc1ccc(N2CCN(C(=O)C3CCN(C(=O)c4ccccc4Cl)CC3)CC2)cc1 | -0.89% (inactive)
41 | Cc1ccc(Cc2c(-c3ccccc3)nc3ccc(Cl)cn23)cc1 | -0.15% (inactive)
42 | CN1CCc2c(sc3c2c(NCc2ccco2)nc2nnnn23)C1 | 5.18% (active)
43 | Cc1ccc(S(=O)(=O)N2CCC(C(=O)N3CCCCCCC3)CC2)cc1 | -0.36% (inactive)
44 | COc1ccc(CN2C[C@H]3CON(C)[C@H]3C[C@H]2c2ccc(-c3cccc(F)c3)cc2)cc1 | 1.13% (inactive)
45 | N#Cc1c(NC(=O)C2CC(Cl)=CCC2C(=O)O)sc2c1CCCCC2 (configuration not stated) | -0.39% (inactive)
46 | CCOC(=O)C(C(=O)c1ccccc1)C(c1ccccc1)c1nccc2ccccc12 (configuration not stated) | -0.83% (inactive)

Row | Compound | inhibition
47 | COc1ccccc1N1CCN(C(=O)c2cc3c(-c4ccc(Cl)cc4)nn(C)c3s2)CC1 | 2.84% (inactive)
48 | O=C(CN1CCCSc2ccccc21)N1CCN(S(=O)(=O)c2ccccc2)CC1 | 0.49% (inactive)
49 | Cc1ccc(S(=O)(=O)Nc2nc3ccccc3s2)cc1[N+](=O)[O-] | 5.09% (active)
50 | COc1ccc(NC(=S)NCCNC(C)=O)cc1 | 4.78% (active)
51 | COCCCn1c(=O)/c(=C/c2ccccc2OC(C)C)s/c1=C(\C#N)C(=O)Nc1ccc(C(=O)O)cc1 | 1.28% (inactive)
52 | C=CCOc1ccccc1NC(=O)CN1C(=O)CNC1=O | 4.47% (active)
53 | Cc1cccc(C(=O)C(O)(c2ccccc2)C2CCCCC2=O)c1 (configuration not stated) | 0.38% (inactive)
54 | CN(C)CCNc1ccc(-c2n[nH]c(=O)c3ccccc23)cc1[N+](=O)[O-] | 4.46% (active)
55 | Cc1ccc(OCc2nc3ccccc3n2C)cc1 | 4.76% (active)
56 | Cc1ccc(CCNC(=O)CN2C(=O)CSc3ccc(S(=O)(=O)N4CCOCC4)cc32)cc1 | 0.18% (inactive)
57 | CC1C(=O)N(Cc2cn(Cc3ccco3)nn2)CCS(=O)(=O)N1Cc1ccc(-c2cccc(CO)c2)cc1 (configuration not stated) | 0.37% (inactive)
58 | O=C(Nc1ccc(Sc2ccc(Br)cc2)cc1)c1ccco1 | -0.97% (inactive)
59 | O=C(O)c1ccccc1Cc1ccc(F)c2ccccc12 | 1.12% (inactive)
60 | O=C1[C@H]2[C@@H](c3ccc(C(F)(F)F)cc3)N[C@]3(CCCN(Cc4ccc(Br)cc4)C3=O)[C@H]2C(=O)N1Cc1ccccc1 | -0.81% (inactive)
61 | COc1ccc([C@H]2N[C@]3(CCCN(CC4CCCCC4)C3=O)[C@H]3C(=O)N(C)C(=O)[C@@H]23)cc1 | 0.64% (inactive)
62 | COc1ccc(C(=O)NNC(=O)c2cnccn2)cc1[N+](=O)[O-] | 1.76% (inactive)
63 | Cc1nc2ccccc2nc1CC(O)(c1ccccc1)c1ccccc1 | 1.49% (inactive)
64 | O=C(/C=C/c1cnc2ccccc2n1)NC1CCCCCC1 | 4.47% (active)
65 | COc1ccc(-n2nc(C(=O)NCC(=O)N3CCN(c4ccccc4OC)CC3)c3ccccc3c2=O)c(OC)c1 | -1.07% (inactive)
66 | CN(CC(=O)O)C(=O)c1ccccc1 | 5.67% (active)
67 | Cc1cccc(OCC(=O)Nc2ccccc2F)c1 | 5.58% (active)
68 | Cc1ccc(CSc2nsc(C)c2C#N)cc1 | 4.45% (active)
69 | COc1ccc(C(=O)NC(=S)NC2CCCCC2)cc1 | 1.16% (inactive)

Row | Compound | inhibition
70 | OCC1OC(n2cnc3c(N4CCCC4)ncnc32)C(O)C1O (configuration not stated) | -0.3% (inactive)
71 | COCOCCn1cc(CN2CCS(=O)(=O)N(Cc3ccc(-c4ccc(OC)cc4)cc3)C(CC(C)C)C2=O)nn1 (configuration not stated) | -0.18% (inactive)
72 | CCOC(=O)C[C@H]1c2ccc(C(F)(F)F)cc2S(=O)(=O)N1c1ccccc1 | 0.49% (inactive)
73 | COc1cc(OC)c(C(=O)NC2CC(C)(C)NC(C)(C)C2)cc1OC | 0.81% (inactive)
74 | S=C(NN=Cc1ccccn1)Nc1ccccn1 | -4.47% (inactive)
75 | O=C(Nc1ccc2c(c1)OCO2)c1ccc(N2C(=O)c3ccccc3C2=O)cc1 | 0.86% (inactive)
76 | COc1ccc(NC(=O)CN2C(=O)CSC2=O)cc1 | 4.34% (active)
77 | CC1CCN(c2ccc3c(c2)S(=O)(=O)c2cc(C(=O)O)ccc2C3=O)CC1 | -0.21% (inactive)
78 | N#Cc1ccccc1NC(=O)c1ccc2c(c1)OCO2 | 2.82% (inactive)
79 | N#CCCN1CCN(S(=O)(=O)c2ccc(S(=O)(=O)NC3CC3)cc2)CC1 | -1.02% (inactive)
80 | Cc1cc(NC(=O)c2cc3ccccc3o2)no1 | 0.08% (inactive)
81 | COc1ccc(-c2noc(CCCC(=O)NC3CCCC3)n2)cc1OC | 0.14% (inactive)
82 | CN1CCN(/N=C/c2ccc(C#N)cc2)CC1 | 2.94% (inactive)
83 | Cc1nnc(SCc2nc3ccccc3nc2C)s1 | 0.55% (inactive)
84 | CCOC(=O)C(NC(C)=O)C(=O)Nc1ccc(OC)cc1 (configuration not stated) | 1.97% (inactive)
85 | O=C(CN1C(=O)NC2(CCCCCC2)C1=O)NCc1ccc(F)cc1 | -0.55% (inactive)
86 | O=C(CN1CCN(C(=O)c2ccco2)CC1)Nc1ccc(Cl)c(C(F)(F)F)c1 | -0.99% (inactive)
87 | CC(=O)Nc1ccc2c3c(ccc([N+](=O)[O-])c13)CC2 | -0.19% (inactive)
88 | CCn1c(CNS(=O)(=O)c2ccc(Cl)cc2)n[nH]c1=S | 0.01% (inactive)
89 | C[C@@H]1CN([C@H](C)CO)S(=O)(=O)c2ccc(C#C[C@@H](C)O)cc2O[C@@H]1CN(C)Cc1ccc(-c2ccccc2)cc1 | -0.61% (inactive)
90 | COc1ccc(-c2noc(-c3cccc(OC)c3OC)n2)cc1OC | 4.33% (active)
91 | Cc1ccc(C(=O)OCC(=O)NC2CCCCCCC2)cc1C | 1.83% (inactive)
92 | COc1ccccc1CCNC(=O)c1cnccn1 | 0.75% (inactive)

Source: PubChem BioAssay AID504766 (The Scripps Research Institute Molecular Screening Center, 2011)
